Test results from PubChem BioAssay AID2315 (National Center for Advancing Translational Sciences (NCATS), 2010).
The campaign covered roughly 290,000 compounds. About 27,000 (9.3%) were called active. Cut-off read from the data, not from the text of the source: active = inhibition mostly above about 28% (no sharp cut-off); inactive = mostly below about 43%. The sample as a whole holds a higher share of actives than the screen did.

Assay: A qHTS for Small Molecule Inhibitors of Shiga Toxin; note: 0% is about no effect
Settings: Vero cells, Shiga toxin protein synthesis inhibition reporter; at 38.7 µM, active compounds read high

Row | SMILES | inhibition
1 | Cc1ccc(-c2cc(C(=O)N3CCc4ccccc4C3)no2)cc1 | 46.6% (active)
2 | CC(=O)c1cccc(OCc2cc(C(=O)NC(C)Cc3cccnc3)no2)c1 (configuration not stated) | 36.9% (inactive)
3 | CC(=O)N1c2ccc(S(=O)(=O)NCCC(=O)N(C)C3CCCCC3)cc2CC1C (configuration not stated) | 2.29% (inactive)
4 | O=S(=O)(c1ccccc1)c1nc(Cc2ccccc2)oc1N1CCOCC1 | -8% (inactive)
5 | CCOC(=O)C1CCN(Cc2c(C(=O)N3CCOCC3)nc3c(C)cccn23)CC1 | -32.7% (inactive)
6 | CC(/C=N/NC(=O)c1ccncc1)=C\c1ccco1 | 27% (inactive)
7 | S=C(Nc1ccc(Br)cc1Cl)N1CCC2(CC1)OCCO2 | 76.2% (active)
8 | CC/C(=N\NC(=O)c1c(C)nc2ccccn12)c1ccc(Cl)cc1 | -1.53% (inactive)
9 | Cc1nc(SCC(=O)NC2CCCC2)[nH]c(=O)c1C | -3% (inactive)
10 | C/C(=N\Nc1nc2ccccc2[nH]1)c1cccs1 | 97.5% (active)
11 | CCn1ccnc1CN(C)C(=O)c1cc(COc2ccc(-n3cncn3)cc2)on1 | 13.3% (inactive)
12 | CCOc1ccc(-n2c(SCC(=O)Nc3ccc(OC)cc3)nc3sc4c(c3c2=O)CCN(C)C4)cc1 | 4.16% (inactive)
13 | Cc1cccc(C)c1Nc1nnc(SCC(=O)Nc2sccc2C#N)s1 | -3.87% (inactive)
14 | COc1ccc(N(C(=O)c2cccnc2)S(=O)(=O)c2ccc(OC)c(OC)c2)cc1 | -7.61% (inactive)
15 | Cc1cc(C(=O)NNC(=S)NC(C)c2ccccc2)cs1 (configuration not stated) | 8.77% (inactive)
16 | Cc1ccnc(NC(=O)CCCOc2ccccc2)c1 | 31.5% (inactive)
17 | Cc1cccc(N2C(=O)NC(=O)/C(=C\c3cnn(-c4ccccc4)c3)C2=O)c1 | 65.5% (active)
18 | O=C(c1cc(-c2ccc(Cl)cc2)on1)N1CCN(c2ccccc2)CC1 | 67.5% (active)
19 | COc1cccc2sc(N(CCCN(C)C)C(=O)CCS(=O)(=O)c3ccccc3)nc12 | 8.49% (inactive)
20 | COCCNC(=O)c1ccc(S(=O)(=O)c2ccc(Cl)cc2)c(NC(C)=O)c1 | -11.4% (inactive)
21 | COC(=O)c1c(NC(=O)C2CC(C)=C(C)CC2C(=O)O)sc2c1CCCCC2 (configuration not stated) | -7.33% (inactive)
22 | O=C(CN1CCCCCC1)Nc1ccc(S(=O)(=O)N2CCCCC2)cc1 | -3.01% (inactive)
23 | CCN1CCN(C(=O)C2CCN(S(=O)(=O)c3cc(Cl)ccc3Cl)CC2)CC1 | -5.92% (inactive)
24 | O=C(Cn1cnc([N+](=O)[O-])n1)NCCc1ccccc1 | 17.3% (active)
25 | CCCCOC(=O)Nc1nccs1 | 7.37% (active)
26 | COc1cccc(C(=O)N/N=C(\C)c2cccc(NC(=O)c3ccc(F)cc3)c2)c1OC | 77.4% (active)
27 | CCOC(=O)c1c(NC(=S)NC(=O)/C=C/c2cccs2)sc(C)c1C | -10.9% (inactive)
